Source: PubChem
AMA1 RON2 block: qHTS for Inhibitors of AMA1-RON; Towards Development of Antimalarial Drug Lead: Primary Screen; hit rate 0.2% among 360,000; Plasmodium falciparum AMA1 (3D7) - RON2 peptide interaction; Potency, µM (doses to about 58.2 µM), for the others: at the highest dose activity change, negative = inhibition, actives largely listed as inhibitors; AlphaScreen AMA1-biotinylated RON2 peptide binding;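 note: potency is the fitted concentration of half-maximal effect; 0% = vehicle wells and -100% = peptide control; nearly all actives have a fitted effect of over 45% in size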
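AMA1 (3D7) with his tag at 25 nM final met compounds first, then biotinylated RON2 peptide at 25 nM; detection used donor plus acceptor beads, 10 µg/mL apiece, read by AlphaScreen after 30 min at room temperature.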
Pf growth 96h: Primary qHTS for delayed death inhibitors of the malarial parasite plastid, 96 hour incubation; P. falciparum luciferase reporter growth, 96 h; Potency, µM (highest dose often 28.7 µM), for the others: top-dose activity change, negative = inhibition, usual class: inhibitors; hit rate 6.9% among 320,000; note: potency is the fitted concentration of half-maximal effect; % is set by controls: 0 for no effect and ±100 for the full control effect
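Erythrocytes infected with luciferase-expressing P. falciparum were dispensed at 2% hematocrit and 0.05% parasitemia (final), then incubated with compounds 96 hours at 37 C in 5% CO2. Luminescence after detection reagent addition reported growth.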
Pf growth 48h: Primary qHTS for delayed death inhibitors of the malarial parasite plastid, 48 hour incubation. Potency, µM (titrated, usually from 28.7 µM), inactives show top-dose activity change, negative = inhibition, hits mostly inhibitors. P. falciparum luciferase growth in erythrocytes, 48 h. hit rate 5.9% among 310,000. AID 504832, 2011; note: potency is the fitted concentration of half-maximal effect; % is set by controls: 0 for no effect and ±100 for the full control effect
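Firefly luciferase activity from engineered P. falciparum reports growth; inhibitors lower the luminescent signal. Cultures contained 2% hematocrit erythrocytes at 0.1% final parasitemia.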
SARS PLpro yeast-1: qHTS of Yeast-based Assay for SARS-CoV PLP; S. cerevisiae expressing SARS-CoV PLpro, growth rescue; Potency, µM (top dose mostly 32.9 µM), without a hit: at the highest dose activity, positive = growth rescue, usual class: activators; hit rate 0.19% among 330,000; AID 485353, 2010; calls by dose curve; note: potency is the fitted concentration of half-maximal effect; 0% is about no effect; nearly all actives have a fitted effect of over 55% in size
Cycloheximide cs: Cycloheximide Counterscreen for Small Molecule Inhibitors of Shiga Toxin; cell reporter, cycloheximide protein synthesis inhibition counterscreen; AID 2314, 2010; hit rate 12% among 300,000; max response, %; in the data active = max response mostly above about 13%, no sharp cut-off; inactive = mostly below about 14%; note: read at 38.3 µM for the half of the compounds with a filed dose; 0% is about no effect
Shiga toxin inh: A qHTS for Small Molecule Inhibitors of Shiga Toxin. Vero cells, Shiga toxin protein synthesis inhibition reporter. inhibition, % at 38.7 µM. hit rate 9.2% among 290,000. AID 2315, 2010; in the data active = inhibition mostly above about 28%, no sharp cut-off; inactive = mostly below about 43%; note: 0% is about no effect
SARS PLpro yeast-2: qHTS of Yeast-based Assay for SARS-CoV PLP: Hit Validation. shares compounds with SARS PLpro yeast-1. yeast expressing SARS-CoV PLpro, growth phenotype rescue. calls only. hit rate 19% among 1,000. AID 652038, 2013; call rule not given here
Starred values were filed as active, the others as inactive; [ ] = dose if it differs, or a comment. Compounds with a hit are over-represented: about 19% of the library has one in this group of screens. Unless noted, calls come from the whole dose curve; as a rule, active = well fitted curve in the direction sought with a large enough effect; inconclusive = small, poorly fitted or top-dose-only effect, or another doubt; inactive = no such curve, though single readings can be large; an effect the other way counts as inactive or inconclusive.

`CC(C)(CNC(=O)c1ccccc1NS(C)(=O)=O)N1CCCCC1` gave AMA1 RON2 block 17%, Pf growth 96h 34%, Pf growth 48h 31%, SARS PLpro yeast-1 7%, Cycloheximide cs -1 and Shiga toxin inh 5.
`O=C(NCC(c1cccnc1)N1CCN(c2ccccc2F)CC1)C1CCCCC1` (stereo not drawn) gave AMA1 RON2 block -4%, Pf growth 96h 9%, SARS PLpro yeast-1 inconclusive, Cycloheximide cs -3, Shiga toxin inh -15 and SARS PLpro yeast-2 inactive.
Screening COc1ccc(/C=C/C(=O)NC(C)(C)C)cc1S(=O)(=O)N1CCOCC1 returned AMA1 RON2 block -5%, Pf growth 96h -3%, Pf growth 48h 7%, SARS PLpro yeast-1 4%, Cycloheximide cs 0 and Shiga toxin inh -10.
`COC(=O)Cn1c2c(c3cc(C)ccc31)CCCC2` gave AMA1 RON2 block inconclusive, Pf growth 96h 30%, Pf growth 48h -5%, SARS PLpro yeast-1 -1%, Cycloheximide cs -3 and Shiga toxin inh -4.
`COc1cc(/C=C/C(=O)NC(C)C)ccc1OCc1ccccc1` gave AMA1 RON2 block 4%, Pf growth 96h 0%, Pf growth 48h 13µM*, SARS PLpro yeast-1 inconclusive, Cycloheximide cs -1, Shiga toxin inh 38 and SARS PLpro yeast-2 active.
CC[C@H](C)[C@H](NC(=O)[C@@H](NC(=O)[C@@H](CC(=O)NO)Cc1ccccc1)[C@@H](C)CC)C(=O)O was read as Cycloheximide cs -9 and Shiga toxin inh 15.
For CCOC(=O)c1ccc(NC(=O)CSc2nnc(CNc3ccc(C)cc3)n2C)cc1 the results were AMA1 RON2 block -3%, Pf growth 96h inconclusive, Pf growth 48h inconclusive, SARS PLpro yeast-1 -7%, Cycloheximide cs 14 and Shiga toxin inh 17.
`O=C(N/N=C/c1ccc(OC(F)F)cc1OC(F)F)c1ccc(Br)cc1` gave AMA1 RON2 block 6%, Pf growth 96h inconclusive, Pf growth 48h -27%, Cycloheximide cs -1, Shiga toxin inh 8 and SARS PLpro yeast-2 inactive.
Cc1ccc(NC(=O)c2nc[nH]c2C(=O)NCCCCCCNC(=O)c2[nH]cnc2C(=O)Nc2ccc(C)cc2)cc1 was read as AMA1 RON2 block 116%, SARS PLpro yeast-1 13µM* and SARS PLpro yeast-2 inactive.
`O=C(Nc1nccs1)C1CC(=O)N(Cc2ccco2)C1` (stereo not drawn) gave AMA1 RON2 block -10%, Pf growth 96h -4%, Pf growth 48h 1%, SARS PLpro yeast-1 3%, Cycloheximide cs 9 and Shiga toxin inh -10.
CCNC(=S)N/N=C/c1cccs1 was read as AMA1 RON2 block -24%, Pf growth 96h 4.7µM*, SARS PLpro yeast-1 inconclusive, Cycloheximide cs 1, Shiga toxin inh -5 and SARS PLpro yeast-2 active.
CC(NC(=O)c1ccc(N(C)C)cc1)C1CC2CCC1C2 (stereo not drawn) was read as AMA1 RON2 block 0%, Pf growth 48h 3%, SARS PLpro yeast-1 22µM*, Cycloheximide cs 14*, Shiga toxin inh 106 and SARS PLpro yeast-2 inactive.
`COCCNC(=S)N1CCN(S(=O)(=O)c2ccc(Cl)s2)CC1` gave AMA1 RON2 block -9%, Pf growth 96h inconclusive, Pf growth 48h inconclusive, Cycloheximide cs 1, Shiga toxin inh -18 and SARS PLpro yeast-2 inactive.
Screening CC(=O)Nc1cccc(NS(=O)(=O)c2cc3c4c(c2)CCN4C(=O)CC3)c1 returned AMA1 RON2 block 6%, Pf growth 96h 17%, Pf growth 48h 8% and SARS PLpro yeast-1 -5%.
Screening CCn1cc(Cl)c(C(=O)Nc2nc3ccccc3n2CCN2CCCCC2)n1 returned AMA1 RON2 block 95%, Pf growth 96h inconclusive, SARS PLpro yeast-1 -5%, Cycloheximide cs 4 and Shiga toxin inh 39.
For COc1cccc(NC(=O)CN(C)CC(=O)Nc2ccc(Cl)cc2[N+](=O)[O-])c1 the results were AMA1 RON2 block 10%, Pf growth 96h -18%, Pf growth 48h inconclusive, SARS PLpro yeast-1 -6%, Cycloheximide cs -5 and Shiga toxin inh -6.
For COc1ccccc1/C=C(\C#N)C(=O)c1cccn1C the results were AMA1 RON2 block -7%, Pf growth 96h -1%, SARS PLpro yeast-1 1%, Cycloheximide cs -1 and Shiga toxin inh 3.
COc1ccc(C(=O)COC(=O)C2CC3CCCC(C2)C3=O)cc1Br (stereo not drawn) was read as AMA1 RON2 block -22%, Pf growth 96h 7%, Pf growth 48h inconclusive, SARS PLpro yeast-1 inconclusive and SARS PLpro yeast-2 inactive.
`CCOc1ccc(CNC(=S)NCc2ccc(OCC)cc2)cc1` gave AMA1 RON2 block 17%, Pf growth 96h 7%, Pf growth 48h 19%, SARS PLpro yeast-1 13µM*, Cycloheximide cs 11*, Shiga toxin inh 9 and SARS PLpro yeast-2 active.
`O=C(NCc1ccc(F)cc1)c1cc2c(cc1Cl)N1CCCCCC1=NS2(=O)=O` gave AMA1 RON2 block 10%, Pf growth 96h inconclusive, Pf growth 48h 4% and SARS PLpro yeast-1 -6%.
For COc1ccc(-c2c/c(=N\c3nc(-c4ccccc4)c(C)s3)c3ccccc3o2)cc1O the results were AMA1 RON2 block -24%, Pf growth 48h inconclusive, SARS PLpro yeast-1 inconclusive, Cycloheximide cs -2, Shiga toxin inh -4 and SARS PLpro yeast-2 active.
O=C(N/N=C/c1c(O)n(-c2ccccc2Cl)c(=O)c2ccccc12)c1cccnc1 was read as AMA1 RON2 block 44%, Pf growth 96h inconclusive, Pf growth 48h inconclusive, SARS PLpro yeast-1 5.6µM*, Cycloheximide cs -3, Shiga toxin inh -17 and SARS PLpro yeast-2 inactive.
For O=C(NN=Cc1ccc(O)cc1O)c1ccccc1NS(=O)(=O)c1cccs1 the results were AMA1 RON2 block 70%, SARS PLpro yeast-1 1.1µM* and SARS PLpro yeast-2 inactive.
`CCCCc1ccc(NC(=S)NN2CCOCC2)cc1` gave AMA1 RON2 block 60%, Pf growth 96h 28%, Pf growth 48h 24%, SARS PLpro yeast-1 10µM*, Cycloheximide cs 67*, Shiga toxin inh 111* and SARS PLpro yeast-2 active.
